Data on 14 sequences can be found in PMC5700166.

The target in the assay is T1, GST-Ap-NF-kB RHD (Exaiptasia pallida (Aiptasia), UniProt A0A913YAJ5 2-422).
T1 sequence: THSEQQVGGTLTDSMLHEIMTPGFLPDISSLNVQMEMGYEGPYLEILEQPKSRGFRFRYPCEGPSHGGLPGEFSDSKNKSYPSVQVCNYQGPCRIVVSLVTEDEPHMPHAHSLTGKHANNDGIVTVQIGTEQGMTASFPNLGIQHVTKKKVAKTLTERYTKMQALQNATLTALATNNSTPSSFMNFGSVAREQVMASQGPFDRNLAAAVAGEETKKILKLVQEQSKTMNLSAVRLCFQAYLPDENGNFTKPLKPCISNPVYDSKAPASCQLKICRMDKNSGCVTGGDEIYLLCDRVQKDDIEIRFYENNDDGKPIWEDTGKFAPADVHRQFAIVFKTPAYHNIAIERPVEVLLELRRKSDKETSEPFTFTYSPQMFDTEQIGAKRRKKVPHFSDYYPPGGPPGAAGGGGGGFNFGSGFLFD
The experiment in a line: protein-binding microarray (PBM); PBM: ~300 nM protein, 6 mM HEPES pH 7.8, 80 mM KCl, 0.5 mM EDTA, 0.5 mM EGTA, 6% glycerol, 35 ng/ul poly-dIdC, 1% milk, 1 h, room temperature; Ap Aiptasia and Nv Nematostella (sea anemones) / Co Capsaspora / Aq Amphimedon (sponge) / Dm Drosophila / Hu human; RHD is the Rel homology domain; high values mean tight binding. The settings on record: dsDNA, one strand shown.
Turning to “CCGATTAACATCAGGGGGTATACTGATGTTAATCGGGTCTTGATTCGCTTGACGCTGCTG”, the binding signal worked out at 5.81 z-score.

“CCGATTAACATCAGGGTAAAACCTGATGTTAATCGGGTCTTGATTCGCTTGACGCTGCTG” showed a binding signal of 1.98 z-score.

For “CCGATTAACATCAGAAGTTTCCCTGATGTTAATCGGGTCTTGATTCGCTTGACGCTGCTG”, the binding signal was 4.01 z-score.

For the sequence “CCGATTAACATCAGGATCTTCCCTGATGTTAATCGGGTCTTGATTCGCTTGACGCTGCTG”, the binding signal was 3.64 z-score.

The sequence “CCGATTAACATCAGGGAGCCCCCTGATGTTAATCGGGTCTTGATTCGCTTGACGCTGCTG” showed a binding signal of 8.32 z-score.

The sequence “CCGATTAACATCAAAGTGTCCCCTGATGTTAATCGGGTCTTGATTCGCTTGACGCTGCTG” yielded a binding signal of 5.38 z-score.

As for “CCGATTAACATCACGTAAACCCCTGATGTTAATCGGGTCTTGATTCGCTTGACGCTGCTG”, the binding signal was 3.55 z-score.

“CCGATTAACATCAGAAATCCCGCTGATGTTAATCGGGTCTTGATTCGCTTGACGCTGCTG” came in with a binding signal of 3.54 z-score.

“CCGATTAACATCATCCCCGTGTCTGATGTTAATCGGGTCTTGATTCGCTTGACGCTGCTG”: the binding signal was 2.75 z-score.

Sequence “CCGATTAACATCAGAATAACCCCTGATGTTAATCGGGTCTTGATTCGCTTGACGCTGCTG” displayed a binding signal of 5.37 z-score.

Consider “CCGATTAACATCAGGGGTTTCCATGATGTTAATCGGGTCTTGATTCGCTTGACGCTGCTG”, for which the binding signal came to 5.75 z-score.

Regarding “CCGATTAACATCAGACATTCCCATGATGTTAATCGGGTCTTGATTCGCTTGACGCTGCTG”, the binding signal was 1.46 z-score.

As to “CCGATTAACATCAGGGGAAGGAATGATGTTAATCGGGTCTTGATTCGCTTGACGCTGCTG”, the binding signal is 3.87 z-score.

“CCGATTAACATCACGGGTTTCCCTGATGTTAATCGGGTCTTGATTCGCTTGACGCTGCTG” came in with a binding signal of 3.92 z-score.
